For 20 compounds, inhibition results are on record in PubChem BioAssay AID873 (PCMD, 2007).

The inhibition is the relative decrease from the control value, in per cent.

Each structure is given as a SMILES string. Among all 210,000 compounds or so, about 1,300 (0.62%) were called active. Shown is part of a subset that was picked to be rich in actives. Unmarked numbers belong to inactive results.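 The calls were made as follows: active = inhibition of 40% or more; inactive = the rest.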

The target of the assay is Kallikrein-5 (Homo sapiens) (UniProt Q9Y337). In words: inhibition of kallikrein 5 (hK5) activity – biochemical, 1536-well, primary screen (AID 873).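 Also: 0% = enzyme controls without compound and 100% = no-enzyme blanks.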 Conditions: recombinant hK5, fluorogenic AMC substrate cleavage; at 5 µM; hits give high values.
Sequence of Kallikrein-5 (Homo sapiens) (Q9Y337 67-293 limits assumed): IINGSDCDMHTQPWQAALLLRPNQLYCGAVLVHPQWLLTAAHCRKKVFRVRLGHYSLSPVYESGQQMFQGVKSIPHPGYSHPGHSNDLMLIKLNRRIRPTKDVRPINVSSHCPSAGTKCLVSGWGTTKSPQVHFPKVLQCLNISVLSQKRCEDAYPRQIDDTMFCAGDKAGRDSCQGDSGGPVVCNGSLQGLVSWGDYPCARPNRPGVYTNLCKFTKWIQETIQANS
As for `C=CCNC(=O)c1ccc2c3n(nc2c1)-c1ccc(C)cc1CO3`, the inhibition was 2.58%. In the case of `O=C(CNC(=O)c1cc(=O)[nH]c2ccccc12)Nc1ccc(F)c(F)c1` it was 5.97%; in that of `O=C(Nc1nnc(COc2ccccc2)s1)Nc1ccccc1F`, 0.25%; in that of `CCCNc1c(N)c(=O)c1=O`, -0.24%.

With `O=C(O)CSc1nccc2ccccc12`, the inhibition is -3.99%.

With `Nc1ccc2nn(-c3ccc(Cl)cc3)nc2c1`, the inhibition was -10.3%. In the case of `O=C(O)c1ccc(NC(=O)C2CCCCC2)cc1` it was -4.28%. In the case of `CCOc1ccccc1NC(=O)CCc1ccc(C)o1` it was 118% (active); in that of `COc1ccc(NC(=O)C2=NNC(=O)CC2)cc1S(=O)(=O)N1CCCCC1`, -2.9%; in that of `CCN(CC)S(=O)(=O)c1ccc(NC(=O)CN(c2cccc(F)c2)S(C)(=O)=O)cc1`, -2.67%. In the case of `CC(=O)c1sc2nc(SCC(=O)N3CCCCC3)[nH]c(=O)c2c1C` it was -8.76%; in that of `O=C(CN1CCN(C/C=C/c2ccccc2)CC1)Nc1ccc(F)cc1F`, 0.73%. Take `COC(=O)c1noc(C)c1-c1ccnn1C(=O)c1ccc(Cl)cc1`: the inhibition is 14.2%. Regarding `O=C(O)CCn1cc(/C=C/C(=O)c2ccc(Cl)cc2)c(-c2cccc(Br)c2)n1`, the inhibition is 121% (active). In the case of `Cn1c(=O)c2c(-c3cccc(Br)c3)c(C#N)c(N)nc2n(C)c1=O` it was 2.05%. In the case of `CC(C)(C)C(=O)NNC(=O)c1ccc(Oc2cc(Cl)cc(Cl)c2)o1` it was 4.32%; in that of `CSc1ccc(CN(C)CC(=O)NCc2ccc(F)cc2)cc1`, -2.79%; in that of `O=C(CS(=O)(=O)c1cn(Cc2cccc(F)c2)c2ccccc12)N1CCCCC1`, -11.7%. For `CC(C)(C)OC(=O)NCCCCCC(=O)N/N=C/c1coc2ccccc2c1=O`, the inhibition was -0.18%. With `Cc1nnc(SCC(=O)N2CCOCC2)[nH]c1=O`, the inhibition was -13.7%.
